The record followed here is the OligoGym collection.
Further: reference of the scale not given here.

The target in the first test is HOXA6. Briefly: pooled miR-30 sensor sort-seq; sequence = guide strand. Particulars: shRNA.
The sequence TTGTCCGGGAGACTCGACGCCC showed a sensor-assay potency score (higher = more potent) of -0.988.

As for TGAGGTGTACGTCTTGTCCGGG, the sensor-assay potency score (higher = more potent) was -0.648.

The sequence TGTTGGTAGAAACAAGGTGAGG registered a sensor-assay potency score (higher = more potent) of -1.56.

Another test deals with HOXD12. The description is as above. Particulars: shRNA.
TTGGTGTCGTCCTTGAAGCCAG came in with a sensor-assay potency score (higher = more potent) of -0.854.

In the case of TTGACTTGCTGGTCGCTGAGGT, the sensor-assay potency score (higher = more potent) is 0.586.

Sequence TATTGGACAATTCCTTGCGTTT displayed a sensor-assay potency score (higher = more potent) of -1.31.

Take TGGAGAAGTAGAAAGAGTCTGG: the sensor-assay potency score (higher = more potent) is -0.0412.

In the case of TAGGGTTTCCGCTTCTTGCGGG, the sensor-assay potency score (higher = more potent) is -0.0363.

Turning to TGTCATGTTCAAGTTGAGCGGG, the sensor-assay potency score (higher = more potent) is -0.623.

ATTTTGACTTGCTGGTCGCTGA yielded a sensor-assay potency score (higher = more potent) of -0.889.

Sequence TTAGCCTGCTCTTCGGGTCCGT returned a sensor-assay potency score (higher = more potent) of -0.755.

In the case of TTTGACTTGCTGGTCGCTGAGG, the sensor-assay potency score (higher = more potent) is -0.827.

The sequence TTGCTGGTCGCTGAGGTTCAGC had a sensor-assay potency score (higher = more potent) of -1.6.

The target of the next test is HOXD4. The description is as above. To be noted: shRNA.
As for TTCTTTTTCCAGTTCTAGGACT, the sensor-assay potency score (higher = more potent) was -0.804.

On to TCGGACTGACTGTAGGCCCGGG, for which the sensor-assay potency score (higher = more potent) was -0.239.

TTGGGGTCCACATACTTGGAGT showed a sensor-assay potency score (higher = more potent) of -0.994.

The sequence TAGTGTTGGGCAGCTTATGATC showed a sensor-assay potency score (higher = more potent) of -1.61.

TAAAATGAAATTCTTTTTCCAG gave a sensor-assay potency score (higher = more potent) of -0.413.

As to TGCACCTTCTTCATCCAGGGGT, the sensor-assay potency score (higher = more potent) is -0.0453.

The sequence TAGGACTTGCTGCCGGGTGTAG yielded a sensor-assay potency score (higher = more potent) of -1.46.

In turn, TTATGTTCTCAGTAGCTCCTGC gave a sensor-assay potency score (higher = more potent) of 0.0954.

Regarding TTTTTCCAGTTCTAGGACTTGC, the sensor-assay potency score (higher = more potent) was -0.495.

As for TTATGATCTTTTTTCCACTTCA, the sensor-assay potency score (higher = more potent) was -0.3.

Regarding ATGATCTTTTTTCCACTTCATC, the sensor-assay potency score (higher = more potent) is -1.7.

Another test has as its target HP1BP3. The description is as above. To be noted: shRNA.
Take TATCTTCTACCTTCTCACCTAA: the sensor-assay potency score (higher = more potent) was -0.313.

The sequence TTCGGAAACAGAACTCCTGGGC had a sensor-assay potency score (higher = more potent) of 0.0322.

As for TACTGAGACACATATTTCCTGA, the sensor-assay potency score (higher = more potent) is -0.347.

TAGACTGATCTTTCTCATCCTT: the sensor-assay potency score (higher = more potent) was found to be 0.288.

In turn, TTCCTCTGAACTTATGTCTGGT registered a sensor-assay potency score (higher = more potent) of 0.357.

Sequence TTCTGAACCACAACAAAACTTC came in with a sensor-assay potency score (higher = more potent) of -0.196.

Regarding TCTTCGGAAACAGAACTCCTGG, the sensor-assay potency score (higher = more potent) was -0.507.

For the sequence TAAGATTGCATCCATCTTGGGA, the sensor-assay potency score (higher = more potent) was -0.272.

As for TTTTCGAATAGCAACCACTGAT, the sensor-assay potency score (higher = more potent) was -0.782.

TTGATTTCTGAACCACAACAAA yielded a sensor-assay potency score (higher = more potent) of -1.61.

In turn, TTCTTCTGCAACCTTCTCTTAG registered a sensor-assay potency score (higher = more potent) of -0.784.

The target of the next test is HPD. Described as above. Particulars: shRNA.
In turn, TGTGATGATGTCTTCGGTCTTG gave a sensor-assay potency score (higher = more potent) of 0.215.

Sequence AACTTGTCTTGCTCTACCCAGG returned a sensor-assay potency score (higher = more potent) of -0.858.

Sequence TGCTGCAGTAGAATGACGCGGC came in with a sensor-assay potency score (higher = more potent) of -0.159.

With TACATGGCTGACCACCTCCCGG, the sensor-assay potency score (higher = more potent) was -1.66.

The sequence TTTCTCGTCGTAGTCCACCAGG came in with a sensor-assay potency score (higher = more potent) of -0.901.
